In one experiment the target is HMP19. Nature of the experiment: pooled miR-30 sensor sort-seq; sequence = guide strand. Conditions: shRNA.
With TAAGTGATTAACCTCCAAGGGA, the sensor-assay potency score (higher = more potent) is -0.21. Take TTGGTTCCCTTCTCGCTGGGGT: the sensor-assay potency score (higher = more potent) turned out to be 0.36. TTATAGACGAATCCCTCTGGGC came in with a sensor-assay potency score (higher = more potent) of -0.74. TCTTGTCTTCACAATCACCTTT gave a sensor-assay potency score (higher = more potent) of -0.0794.

Sequence TTGTTCTTCTGTTCCGGCTGAT yielded a sensor-assay potency score (higher = more potent) of 0.313. Sequence TTGTACATGAGCCTGACTCGGC registered a sensor-assay potency score (higher = more potent) of -0.338. As for TATCGGTTCAGACAACTCCAGC, the sensor-assay potency score (higher = more potent) is -1.43. TTCGGCACCCGGAACTTCCCTT: the sensor-assay potency score (higher = more potent) is -0.311.

TAAACCACCAGGAACACGATGC displayed a sensor-assay potency score (higher = more potent) of -0.408.

For TTCACAATCACCTTTTCTGGAG, the sensor-assay potency score (higher = more potent) is -0.586. In turn, TTCTTGTCTTCACAATCACCTT had a sensor-assay potency score (higher = more potent) of -1.21. On the same count and under the same terms, then TACAGTGTTGTCTTGTAACTGG, with -0.189.

The next experiment concerns the target HMX2. The description is as above. Conditions: shRNA.
On to TGTATAGGTTGTAGAGAGGTAA, for which the sensor-assay potency score (higher = more potent) was -0.622. In turn, TCGAGCTGGTACACCTGGCTGC had a sensor-assay potency score (higher = more potent) of -0.393.

TGGAACCAAGTCTTTACCTGGG returned a sensor-assay potency score (higher = more potent) of -0.326. TTCTTTAAAGTCCGAGTGCGAA came in with a sensor-assay potency score (higher = more potent) of -1.59. Consider TTAAAGTCCGAGTGCGAAGGAG, for which the sensor-assay potency score (higher = more potent) was -0.61. On to TGAAGCTGGAGACGCCACCGGC, for which the sensor-assay potency score (higher = more potent) is -0.77.

Consider TCCGAGGACACGGACAGGCTGC, for which the sensor-assay potency score (higher = more potent) was -1.46. For TCTTCTTCTTGGCCGCGCCGGC, the sensor-assay potency score (higher = more potent) was -1.36. The same measure, in the same setting: then TAAAGTCCGAGTGCGAAGGAGA, with -1.28; and ATGGACTGGATGGTGAAGCTGG, with -1.05. Consider TTTCTCTTCTTTAAAGTCCGAG, for which the sensor-assay potency score (higher = more potent) was -0.831. In turn, TTCTCTTCTTTAAAGTCCGAGT yielded a sensor-assay potency score (higher = more potent) of -1.

The next experiment deals with HNF1A. The description is as above. Conditions: shRNA.
Sequence TACTTCTGCAGTCTCACTGGTC displayed a sensor-assay potency score (higher = more potent) of -0.169.

In the case of TAGCGTCTCTCGCTCCTCCTTG, the sensor-assay potency score (higher = more potent) is -0.628. Still for that read-out and setting: then TTGTAGACACGCACCTCCGTGA, with -0.58; and ATCGTCGTCCGTCTCGTCCTCG, with -0.832; and TTCTGTACTCAGCAGGCTGTGG, with -0.687.

TAGGACTTGACCATCTTCGCCA registered a sensor-assay potency score (higher = more potent) of 0.419. TTGCTGGAGTCTGAGCTCTGGT gave a sensor-assay potency score (higher = more potent) of -1.14.

TACAGCACCAGGCTGCTGGAGG had a sensor-assay potency score (higher = more potent) of -0.908.

In the case of TGGTTGGTAGCTCATCACCTGT, the sensor-assay potency score (higher = more potent) is -1.74. Turning to ATGAAGGTCTCGATGACGCTGT, the sensor-assay potency score (higher = more potent) turned out to be 0.222. TTGATGACCGGCACACTCTGTG registered a sensor-assay potency score (higher = more potent) of 0.355.

Turning to TGAGCTCTGGTACAGCACCAGG, the sensor-assay potency score (higher = more potent) was -1.55.

For the next experiment, the target named is HNRNPL. Described as above. As to conditions: shRNA.
TACAGCGTAGCCATCAGCCATC came in with a sensor-assay potency score (higher = more potent) of -1.38. Same read-out and setting: then TTGAACTGAGTCAAATTCCACC, with -0.367; and TAGTGTAAAGAACATCCGTGGT, with -0.214. Still for that read-out and setting: then ATAGTGTAAAGAACATCCGTGG, with -0.231.
Note: reference of the scale not given here.
